IL-1B inflam inh = blocks inflammasome-driven IL-1 beta release; THP-1 LPS/ATP IL-1B secretion, AlphaLISA, 16 h; stronger effect = lower value; activity change, % at 57.5 µM; actives 4.7% (n = 360,000); AID 743279; in the data active = activity change below about -50%; inconclusive = mostly about -30% to -49%; also: % is scaled to controls: 0 for no effect and ±100 for the full control effect
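Secreted IL-1B measured by AlphaLISA bead assay after 16 h compound exposure of THP-1 cells; compounds (final up to 57.5 uM) added 1 h before LPS (250 ng/mL) and ATP (1.25 mM) stimulation; lower signal means less secretion.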
KB-3-1 tox = kills parental KB-3-1 adenocarcinoma cells; KB-3-1 viability, CellTiter-Glo ATP luminescence, 72 h; Potency, µM (top dose mostly 46.1 µM), usual class: cytotoxic; actives 1.4% (n = 400,000); AID 1347075; also: potency is read from the fitted curve at half-maximal effect; % is scaled to controls: 0 for no effect and ±100 for the full control effect; nearly all actives have a fitted effect of over 60% in size
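KB-3-1 cells, DMEM (no phenol red) + 10% FBS; compound by pin transfer, 72 h, 37 °C. Readout: CellTiter-Glo luminescence after 10 min. Data normalized, curve-fitted.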
KB-V1 cytotox = KB-V1 MDR subline cytotoxicity | KB-V1 MDR cells viability, CellTiter-Glo, 72 h | Potency, µM (top dose mostly 46.1 µM), hits mostly cytotoxic | actives 3.4% (n = 400,000) | AID 1347076; also: potency is read from the fitted curve at half-maximal effect; % is scaled to controls: 0 for no effect and ±100 for the full control effect; nearly all actives have a fitted effect of over 60% in size
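Cells of the MDR subline KB-V1 are plated, dosed with compound at multiple concentrations, and incubated 72 h at 37 degrees C; CellTiter-Glo is then added and luminescence read after 10 min.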
SW480 rereplic = inducers of DNA re-replication in SW480 colon cancer cells | SW480 DNA re-replication, Hoechst DNA content imaging, 48 h | Potency, µM (doses to about 46.1 µM), without a hit: top-dose re-replication activation, hits mostly activators | actives 1.8% (n = 340,000); also: potency is read from the fitted curve at half-maximal effect; % of control where 0% means no effect; nearly all actives have a fitted effect of over 55% in size
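Quantitative HTS format with DMSO vehicle controls; 48 hr drug incubation at 37 C, then 40 min Hoechst staining and scanning imager measurement at 405 nm excitation.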
MCF10A rereplic = induces DNA re-replication in MCF 10a normal breast cells | MCF 10A DNA re-replication, Hoechst nuclear intensity, 48 h | Potency, µM (series often up to 46.1 µM), for inactives: at the top dose activity, positive = re-replication, hits mostly activators | actives 2.9% (n = 350,000); also: potency is read from the fitted curve at half-maximal effect; % of control where 0% means no effect; nearly all actives have a fitted effect of over 50% in size
Starred values were filed as active, the others as inactive; i = inactive; ? = inconclusive; . = no result shown; ! = not active in a repeat. In the library only some 9.9% were active in any assay of this set; here they are far more common. Unless noted, calls follow the shape of the dose curve; as a rule, active = well fitted curve in the direction sought with a large enough effect; inconclusive = small, poorly fitted or top-dose-only effect, or another doubt; inactive = no such curve, though single readings can be large; an effect the other way counts as inactive or inconclusive.

SMILES	IL-1B inflam inh	KB-3-1 tox	KB-V1 cytotox	SW480 rereplic	MCF10A rereplic
CC(=O)C1=CCC(c2ccccc2)N(S(=O)(=O)c2ccc(Cl)cc2)C1 (stereo not given)	?	i	i	.	.
Cc1cc(C)n2nc(CNC(=O)c3cccc(N(C)C)c3)nc2n1	.	i	i	.	.
COc1ccc(-c2ccc(-c3nc4ccc(C)cn4c3NC3CCCCC3)cc2OC)cc1	-55.1*!	?	16.4µM*!	?	?
COc1cc(-c2cc3nc(NCCOc4ccccc4)ccn3n2)cc(OC)c1OC	12.0	?	16.4µM*	.	.
Oc1ccc(-c2nc3ccc4ccccc4c3c3c2CCC3)cc1O	-54.5*	?	?	?	?
CN(C)C(=S)N=c1ssc(=S)n1Cc1cccnc1	9.7	?	?	18.4µM*	11.6µM*
COc1ccccc1NC(=O)C[n+]1ccccc1C	6.5	i	i	-6.3%	1.5%
COc1ccc(-c2cc(-c3ccccc3)nc(Cl)n2)cc1OC	-5.0	i	i	?	23.1µM*
CCOc1cccc(-c2cc(NCCc3ccccn3)n3nccc3n2)c1	5.7	i	i	.	.
O=C(NCc1ccccc1)N1CCn2c(nc3ccccc32)C1	4.8	i	18.4µM*	1.3%	-0.5%
O=C(CNC(=O)c1ccc2c(c1)OCO2)N/N=C(Br)/C=C/c1ccccc1	-61.2*	?	i	?	9.2µM*
CC1CCC(NC(=O)c2ccc(CSc3nc4ccncc4n3Cc3ccc(F)cc3)cc2)CC1 (stereo not given)	.	i	?	.	.
CCN(CC)C1=N/C(=C\c2ccco2)C(=O)N1c1ccccc1	-3.9	i	?	8.4%	?
COc1cccc(CN(C(=O)c2oc3ccccc3c2C)C2CCS(=O)(=O)C2)c1 (stereo not given)	.	i	i	.	.
O=C1c2ccccc2-c2c1cccc2C(=O)N1CCCCCC1	8.9	?	i	23.1µM*	-2.5%
Cc1ccc(-n2nc3cc(C)c(NC(=S)NC(=O)/C=C/c4ccco4)cc3n2)cc1	15.4	i	i	3.66µM*	5.1%
CCC(C)c1ccc(NC(=S)NC2CCN(Cc3ccccc3)CC2)cc1 (stereo not given)	-94.0*	?	?	?	?
Cc1ccc(C2(C)NC(=O)N(CC(=O)Nc3ccc(-c4nc5ccc(C)cc5s4)cc3)C2=O)cc1 (stereo not given)	55.2	i	i	635.8%	18.4µM*
O=CNc1cc(-c2cccc(F)c2)cn2c(-c3ccc(F)c(Cl)c3)cnc12	0.0	?	23.1µM*	.	.
CSc1nsc(SCC(=O)Nc2ccc(C(=O)O)cc2)n1	4.0	i	i	-6.0%	-1.4%
Cc1ccc(-n2ncc3c(=O)n(CC(=O)N(C)C)cnc32)cc1	9.4	i	i	2.8%	7.4%
Cc1nc(CC(=O)c2ccc(O)c(C)c2O)cs1	-13.7	i	i	17.7%	0.4%
Cc1cc(NC(=O)c2ccccc2F)on1	-3.1	i	i	20.6µM*	2.5%
Cc1ccc(C(=O)c2coc3ccc(O)c(CN4CCN(C)CC4)c23)cc1	-54.5*	i	i	?	?
CCOC(=O)N1CCN(Cc2ccc3c(c2)OCO3)CC1	-8.7	i	i	-0.7%	?
CCCCN(C=O)c1c(CC)nc2c(OCc3ccc(C(F)(F)F)cc3)cccn12	-64.6*	i	i	.	.
CCCCn1nc(NC(=O)CC)c2cc3cc(OC)ccc3nc21	10.9	i	i	20.6µM*	25.9µM*
